Measured values: PubChem BioAssay
Calls of active or inactive are those of the source. Unless noted, how the calls were made is not given here.

Key:
[1] = compounds binding Alexa647 anti-His antibody – biochemical, small-molecule microarray, 635 nm fluorescence, artefact control for SMM control protein annotation, primary screen (AID 1128); settings: higher = more signal;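 further: score merges feature fluorescence with signal-to-noise for each printed compound spot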
[2] = tested on: Human papillomavirus type 1a E7 protein (residues 1-88); assay: HPV1a E7 small-molecule binders, primary screen, biochemical, small-molecule microarray, residues 1-88, 635 nm (AID 1129); settings: small-molecule microarray binding, fluorescence 635 nm; higher = more signal
[3] = biological target: Focal adhesion kinase 1 (Homo sapiens) (UniProt Q05397); assay: PTK2 protein binding on printed compound slides – biochemical, small-molecule microarray, 635/667 nm fluorescence, BSA, DTT, primary screen (AID 1130); settings: 635 nm fluorescence, higher = more signal;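 further: composite of spot emission at 667 nm and signal to noise over triplicate slides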
[4] = tested on: Fibrinogen (Alexa647-labelled); assay: Alexa647-fibrinogen binding to printed small molecules – biochemical, small-molecule microarray, 635/667 nm fluorescence, artefact control for SMM control-protein annotation, profiling panel (AID 1131); settings: fibrinogen-A647 binding fluorescence, higher = more signal;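 further: z-score merges 667 nm fluorescence with per-spot signal-to-noise over triplicate slides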
[5] = biological target: Follistatin (Homo sapiens) (UniProt P19883); assay: FST protein binding to printed compounds – biochemical, small-molecule microarray, 635/667 nm fluorescence, primary screen (AID 1132); settings: 635 nm fluorescence, higher = more signal
[6] = biological target: Fibroblast growth factor 2 (Homo sapiens) (UniProt P09038); assay: basic fibroblast growth factor binding to printed compounds – biochemical, small-molecule microarray, 635/667 nm fluorescence, primary screen (AID 1133); settings: FGF2, fluorescence 635/667, higher = more signal
[7] = JC-1 mitochondrial potential readout, lung cancer cells – cell-based, A549, JC-1 fluorescence, basal, 24 h, 100 nL, profiling panel (AID 1138); settings: higher = more signal;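 further: A549 lung adenocarcinoma cells under basal conditions with no added stimulus; test concentration not given here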
Lefty1 = Lefty1 protein binding to printed compounds – biochemical, small-molecule microarray, 635/667 nm fluorescence, primary screen (AID 1139); settings: fluorescence 635/667, higher = more signal
[8] = tested on: wheat germ agglutinin (Triticum aestivum), Alexa647-labelled; assay: Alexa647-WGA lectin binding to printed small molecules – biochemical, small-molecule microarray, 635/667 nm fluorescence, artefact control for SMM control-protein annotation, profiling panel (AID 1140); settings: WGA-A647 binding, 635 nm fluorescence, higher = more signal;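 further: score merges 667 nm feature emission with signal to noise over triplicate slides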
[9] = biological target: Luciferin 4-monooxygenase (Photinus pyralis) (UniProt P08659); assay: inhibition of purified Photinus pyralis luciferase – biochemical, luminescence, purified enzyme, 2006 set, primary screen (AID 1141); settings: purified firefly luciferase, SteadyGlo luminescence, 30 min; higher = more signal, called active from +8 up or from −8 down;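 further: cell-free assay with purified firefly luciferase at 100 ng per well in PBS; test concentration not given here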
[10] = tested on: Wnt5a (protein binding on small-molecule microarray); assay: small molecules binding Wnt5a protein – biophysical, small-molecule microarray, 635/667 nm fluorescence, primary screen (AID 1142); settings: 635 nm fluorescence, higher = more signal;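 further: fluorescence read at 667 nm with signal to noise per printed feature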
[11] = ATP-based viability of Huh7 replicon cells – cell-based, CellTiter-Glo luminescence, basal, 48 h, cytotoxicity control for HCV replication inhibitor project, primary screen (AID 1143); settings: higher = more signal, called active from +8 up or from −8 down;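 further: Huh7 hepatoma cells carrying a hepatitis C replication reporter with no stimulus; test concentration not given here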
[12] = Pseudomonas biofilm growth suppression – PAO1 strain, BacTiter-Glo luminescence, LB-PBS, primary screen (AID 1144); settings: P. aeruginosa PAO1 biofilm, 12 h, higher = more signal
[13] = basal CRE-LacZ reporter activity in PC12 – cell-based, unstimulated, primary screen (AID 1145); settings: no forskolin, luminescence, 4.5 h, higher = more signal, called active from +8 up or from −8 down
[14] = forskolin-driven CRE-LacZ activity in PC12 – cell-based, CRE-LacZ reporter, forskolin-stimulated, primary screen (AID 1146); settings: luminescence, 4.5 h, higher = more signal, called active from +8 up or from −8 down;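 further: PC12 cells with 6xCRE LacZ reporter stimulated by forskolin 10 µM; beta-galactosidase reporter signal reflecting CREB driven transcription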
[15] = biological target: Streptavidin (Streptomyces avidinii) (UniProt P22629); assay: compounds binding control protein streptavidin – biophysical, small-molecule microarray, 635/667 nm fluorescence, artefact control for SMM compound annotation, primary screen (AID 1147); settings: higher = more signal;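 further: signal reflects streptavidin binding to arrayed compounds as a control protein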
[16] = probe aInhba binding on compound microarray – biochemical, small-molecule microarray, 635/667 nm fluorescence, primary screen (AID 1148); settings: higher = more signal;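 further: score merges 667nm spot fluorescence with signal-to-noise for antibody binding to printed compounds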
Torsin-1A (Homo sapiens) [17] = biological target: Torsin-1A (Homo sapiens) (UniProt O14656); assay: TOR1A wild-type binding on microarray – cell lysate, small-molecule microarray, lysate, 635/667 nm, primary screen (AID 1149); settings: COS7 hTOR1A-WT lysate, 635 nm fluorescence, higher = more signal
Torsin-1A (Homo sapiens) [18] = biological target: Torsin-1A (Homo sapiens) (UniProt O14656); assay: torsin A mutant lysate binding on microarrays – cell lysate, small-molecule microarray, COS7 lysate, 635/667 nm fluorescence, primary screen (AID 1150); settings: COS7 hTOR1A mutant lysate, 635 nm fluorescence, higher = more signal;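 further: score pools 667 nm emission and signal to noise measuring lysate protein binding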
[19] = tested on: Sonic hedgehog protein (Shh); assay: Sonic hedgehog microarray binding compounds – biochemical, small-molecule microarray, 635/667 nm fluorescence, primary screen (AID 1151); settings: 635 nm fluorescence, higher = more signal;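 further: Shh protein binding to compounds spotted on small-molecule microarray slides; score combines spot fluorescence intensity with signal-to-noise across triplicate slides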

Chain of Follistatin (Homo sapiens) (P19883 whole entry, looked up): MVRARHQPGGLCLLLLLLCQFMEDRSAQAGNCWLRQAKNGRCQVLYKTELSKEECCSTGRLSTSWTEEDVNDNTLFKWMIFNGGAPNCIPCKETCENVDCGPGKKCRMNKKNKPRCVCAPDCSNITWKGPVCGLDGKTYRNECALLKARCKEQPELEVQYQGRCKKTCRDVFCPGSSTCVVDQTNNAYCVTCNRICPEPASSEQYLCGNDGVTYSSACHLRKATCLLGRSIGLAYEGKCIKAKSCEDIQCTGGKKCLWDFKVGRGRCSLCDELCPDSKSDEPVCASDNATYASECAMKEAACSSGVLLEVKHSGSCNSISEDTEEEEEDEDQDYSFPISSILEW
Chain of Focal adhesion kinase 1 (Homo sapiens) (Q05397 whole entry, looked up): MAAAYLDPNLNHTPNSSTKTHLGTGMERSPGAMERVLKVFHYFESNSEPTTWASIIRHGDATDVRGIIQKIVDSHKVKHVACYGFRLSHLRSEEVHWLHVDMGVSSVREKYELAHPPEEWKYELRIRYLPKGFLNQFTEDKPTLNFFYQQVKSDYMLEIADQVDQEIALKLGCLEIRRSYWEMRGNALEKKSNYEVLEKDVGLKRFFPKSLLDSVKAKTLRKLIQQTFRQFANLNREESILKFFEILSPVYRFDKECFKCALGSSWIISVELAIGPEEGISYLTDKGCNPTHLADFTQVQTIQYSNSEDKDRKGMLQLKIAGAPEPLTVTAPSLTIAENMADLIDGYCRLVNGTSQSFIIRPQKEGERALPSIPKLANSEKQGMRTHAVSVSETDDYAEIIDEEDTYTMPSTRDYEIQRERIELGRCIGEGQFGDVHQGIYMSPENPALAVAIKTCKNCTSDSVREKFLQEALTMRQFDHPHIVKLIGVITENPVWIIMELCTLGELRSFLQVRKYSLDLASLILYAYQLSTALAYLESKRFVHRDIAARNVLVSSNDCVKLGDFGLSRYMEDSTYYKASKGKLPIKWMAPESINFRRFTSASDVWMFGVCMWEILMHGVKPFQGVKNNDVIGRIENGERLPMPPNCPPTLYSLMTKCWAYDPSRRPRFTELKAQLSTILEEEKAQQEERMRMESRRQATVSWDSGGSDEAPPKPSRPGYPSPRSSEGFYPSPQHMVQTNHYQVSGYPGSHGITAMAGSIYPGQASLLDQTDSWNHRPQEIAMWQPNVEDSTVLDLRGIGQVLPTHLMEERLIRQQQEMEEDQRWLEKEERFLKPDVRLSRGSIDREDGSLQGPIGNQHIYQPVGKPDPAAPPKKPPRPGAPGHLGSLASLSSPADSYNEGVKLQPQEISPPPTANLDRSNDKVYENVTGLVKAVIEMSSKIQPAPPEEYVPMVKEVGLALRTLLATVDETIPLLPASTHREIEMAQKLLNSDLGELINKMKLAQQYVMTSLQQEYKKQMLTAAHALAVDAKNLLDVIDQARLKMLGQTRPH
Chain of Torsin-1A (Homo sapiens) (O14656 whole entry, looked up): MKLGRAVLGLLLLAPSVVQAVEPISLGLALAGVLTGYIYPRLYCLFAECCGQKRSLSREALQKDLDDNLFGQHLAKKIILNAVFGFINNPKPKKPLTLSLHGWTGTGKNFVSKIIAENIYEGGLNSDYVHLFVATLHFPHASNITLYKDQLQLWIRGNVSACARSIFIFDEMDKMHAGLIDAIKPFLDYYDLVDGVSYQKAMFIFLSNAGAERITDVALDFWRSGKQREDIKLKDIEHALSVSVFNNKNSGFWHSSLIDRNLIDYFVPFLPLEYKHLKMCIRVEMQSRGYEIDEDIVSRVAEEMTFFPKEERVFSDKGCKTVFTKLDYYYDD
Chain of Luciferin 4-monooxygenase (Photinus pyralis) (P08659 whole entry, looked up): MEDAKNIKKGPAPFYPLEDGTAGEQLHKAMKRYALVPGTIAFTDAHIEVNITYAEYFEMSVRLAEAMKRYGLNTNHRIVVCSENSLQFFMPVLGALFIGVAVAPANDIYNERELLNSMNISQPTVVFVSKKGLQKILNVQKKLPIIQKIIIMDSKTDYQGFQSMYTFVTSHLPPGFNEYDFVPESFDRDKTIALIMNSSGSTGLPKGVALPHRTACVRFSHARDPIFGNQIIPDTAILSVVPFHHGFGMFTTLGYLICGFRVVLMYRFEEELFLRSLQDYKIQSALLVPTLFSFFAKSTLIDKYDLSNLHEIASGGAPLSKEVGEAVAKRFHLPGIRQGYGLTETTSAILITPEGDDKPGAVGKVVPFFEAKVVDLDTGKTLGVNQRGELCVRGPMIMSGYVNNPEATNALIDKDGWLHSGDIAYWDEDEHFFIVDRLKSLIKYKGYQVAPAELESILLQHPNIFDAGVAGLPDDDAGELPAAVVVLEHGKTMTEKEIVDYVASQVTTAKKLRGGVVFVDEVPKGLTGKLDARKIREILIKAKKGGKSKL
Chain of Fibroblast growth factor 2 (Homo sapiens) (P09038 whole entry, looked up): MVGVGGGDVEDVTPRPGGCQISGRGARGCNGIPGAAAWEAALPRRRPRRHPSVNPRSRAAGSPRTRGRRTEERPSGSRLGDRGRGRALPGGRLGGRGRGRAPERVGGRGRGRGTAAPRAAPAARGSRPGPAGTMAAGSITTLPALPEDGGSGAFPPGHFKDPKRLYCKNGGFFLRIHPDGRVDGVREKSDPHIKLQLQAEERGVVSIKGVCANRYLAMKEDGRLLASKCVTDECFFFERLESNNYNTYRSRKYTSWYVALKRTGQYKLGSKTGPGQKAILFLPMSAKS
Chain of Streptavidin (Streptomyces avidinii) (P22629 whole entry, looked up): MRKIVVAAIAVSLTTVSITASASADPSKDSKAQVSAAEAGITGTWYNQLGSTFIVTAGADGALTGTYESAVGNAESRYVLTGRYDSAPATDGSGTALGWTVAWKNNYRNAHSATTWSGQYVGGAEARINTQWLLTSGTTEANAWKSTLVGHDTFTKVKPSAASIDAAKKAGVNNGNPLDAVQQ

| SMILES | composite z-score [1] | composite z-score [2] | composite z-score [3] | composite z-score [4] | composite z-score [5] | composite z-score [6] | z-score [7] | composite z-score (Lefty1) | composite z-score [8] | z-score [9] | composite z-score [10] | z-score [11] | z-score [12] | z-score [13] | z-score [14] | composite z-score [15] | composite z-score [16] | composite z-score (Torsin-1A (Homo sapiens) [17]) | composite z-score (Torsin-1A (Homo sapiens) [18]) | composite z-score [19] |
| --- | --- | --- | --- | --- | --- | --- | --- | --- | --- | --- | --- | --- | --- | --- | --- | --- | --- | --- | --- | --- |
| CC(C)OC(=O)C1=CCC(c2cccc(Cl)c2)O1 (stereo not given) | 0.872 | 0.291 | -0.0871 | 0.455 | -0.328 | -1.59 | -1.4 | -1.11 | 0.58 | 2.09 (inactive) | -0.593 | -5.17 (inactive) | -2.12 (inactive) | -0.471 (inactive) | -0.154 (inactive) | 0.245 | -0.191 | 1.07 | -0.268 | -1.49 |
| COc1ccc(C(O)C2C=CC3C(=O)N(c4ccccc4)C(=O)C3N2Nc2ccccc2)c2ccccc12 (stereo not given) | 2.08 | 1.12 | 0.592 | -0.833 | 0.037 | -0.702 | -0.284 | -0.0743 | 0.285 | -0.597 (inactive) | 0.145 | -2.42 (inactive) | -1.12 (inactive) | 0.24 (inactive) | 1.79 (inactive) | 0.632 | 0.382 | -0.175 | 0.15 | -0.506 |
| COc1cc2c(cc1O)C(c1ccc(CN3CCCC3)cc1)N(Cc1sc3ccccc3c1Cl)CC2 (stereo not given) | 0.423 | -0.18 | 0.0344 | 0.455 | 1.03 | 1.17 | -0.763 | 0.501 | 0.421 | 1.14 (inactive) | 0.0746 | -3.63 (inactive) | -0.0323 (inactive) | 0.416 (inactive) | 0.821 (inactive) | 0.706 | -0.292 | 0.834 | 0.309 | 0.436 |
| COC(=O)c1nc2oc1CC[C@@H](CO)NC(=O)N(C)Cc1cn(nn1)C[C@H](Cc1ccccc1)NC2=O | 0.0255 | -0.151 | -0.242 | 0.0318 | 0.905 | 1.06 | 0.457 | 0.17 | 0.536 | 0.376 (inactive) | -0.0811 | -0.0962 (inactive) | 0.0307 (inactive) | 4.65 (inactive) | 0.338 (inactive) | -0.357 | -0.016 | -0.685 | -1.25 | 0.337 |
| C=CCN1C(=O)[C@@]2(O[C@@H](CCO)[C@H]([Si](C)(C)c3ccc(OC)cc3)[C@H]2C)c2cc(NC(C)=O)ccc21 | 1.48 | 1.21 | 0.0016 | 0.818 | 1.34 | 1.45 | 0.921 | 1.22 | 0.948 | -0.301 (inactive) | 0.303 | -4.72 (inactive) | 0.445 (inactive) | 7.68 (inactive) | 0.766 (inactive) | -0.0236 | 0.0982 | 0.31 | 0.364 | 1.85 |
| [N-]=[N+]=Nc1ccccc1[C@@H]1OC(c2ccc(OCCCO)cc2)=N[C@]1(CCS(=O)(=O)c1ccccc1)C(=O)O | 1.12 | 1.22 | 0.688 | 1.03 | 1.25 | 0.933 | -1.83 | 0.874 | 0.867 | -15.1 (active) | 0.301 | -0.781 (inactive) | 1.08 (inactive) | 0.0594 (inactive) | -0.0642 (inactive) | 1.04 | 0.0559 | 0.164 | 0.719 | 0.848 |
| C=CCN1Cc2ccccc2C[C@@]2(COC(c3ccc(OCCCO)cc3)=N2)C1=O | 0.131 | 1.2 | 0.92 | 0.526 | 1.15 | 0.788 | 1.67 | 0.374 | 0.41 | -1.62 (inactive) | 0.253 | -2.99 (inactive) | -0.547 (inactive) | 3.21 (inactive) | -1.41 (inactive) | 0.112 | 0.185 | 0.729 | 0.827 | 0.521 |
| CN(C)CCCC[C@@H]1NC(=O)[C@@H]2C[C@H](C(=O)NCc3ccc(F)cc3)[C@H](c3cccc(OCCO)c3)N2C1=O | 0.654 | 0.68 | 0.0978 | 0.909 | 1.41 | 1.96 | 0.591 | 1.11 | -0.0486 | -0.579 (inactive) | 0.584 | -0.267 (inactive) | -0.824 (inactive) | 0.423 (inactive) | -1.18 (inactive) | -0.0899 | 0.374 | 1.27 | 1.12 | 2.06 |
| COc1ccc([Si](C)(C)[C@@H]2[C@@H](CCO)O[C@]3(C(=O)N(Cc4ccccc4)c4ccc(N(C=O)c5ccccc5)cc43)[C@H]2C)cc1 | 1.24 | 0.0244 | -0.205 | 0.181 | 1.08 | 0.614 | -0.276 | 0.497 | 0.467 | -0.301 (inactive) | 0.155 | -5.23 (inactive) | -1.1 (inactive) | 4.18 (inactive) | -0.336 (inactive) | -0.0047 | -0.0762 | 0.353 | 0.188 | 1.26 |
| O=C1C2C=CC(C(O)c3ccc(B(O)O)cc3)N(Nc3ccc([N+](=O)[O-])cc3)C2C(=O)N1c1ccccc1 (stereo not given) | 0.359 | 1.21 | -0.164 | 0.843 | 1.13 | 0.284 | 0.0898 | 0.284 | 1.11 | 0.491 (inactive) | 0.263 | -0.307 (inactive) | -0.0903 (inactive) | -1.07 (inactive) | -2.26 (inactive) | 0.759 | 0.0785 | 0.363 | 0.286 | 0.221 |
